Test systems include MARK4; MAST1; MELK; MERTK; MET; MKK7; MKNK1; MKNK2; MLK2; MLK3; MRCKA.
Holding throughout (settings): concentration: 1 μM, replicates: in singlicate; n = 1
The next assay relates to T1, MEK1.
T1 construct: gene MAP2K1

A further assay deals with T2, MEK2.
T2 construct: gene MAP2K2

Another assay has as its system T3, MEK3.
T3 construct: gene MAP2K3

In another assay the test system is T4, MEK4.
T4 construct: gene MAP2K4

The subject of another assay is T5, MEK5.
T5 construct: gene MAP2K5

The next assay deals with T6, MEK6.
T6 construct: gene MAP2K6

Another assay deals with T7, MINK.
T7 construct: gene MINK1

For the next assay, the system named is T8, MLCK.
T8 construct: gene MYLK3

The next assay relates to T9, MLK1.
T9 construct: gene MAP3K9
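Further: KINOMEscan kinase panel screen.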

For the molecule `CCS(=O)c1ccc(-c2coc3ccc(-c4nnc(C)o4)cc23)cc1` (centres unmarked), the “%Inh” value was determined as 0% in the assay with MARK4; 53% in the assay on MAST1; 0% in the assay on MEK1; 8% in the assay with MEK2; 6% in the assay with MEK3; 23% in the assay with MEK4. Further, the “%Inh” value is recorded as 22% in the assay on MEK5; 0% in the assay on MEK6; 0% in the assay on MELK; 0% with MERTK; 0% in the assay with MET; 15% in the assay on MINK. Further, the “%Inh” value is listed as 23% with MKK7; 17% with MKNK1; 1% in the assay on MKNK2; 0% with MLCK; 0% in the assay with MLK1; 7% in the assay on MLK2. Also, the “%Inh” value with MLK3 is 15%; in the assay with MRCKA it was 0%.

`Cc1nc(N(C)[C@H]2CN(C(=O)CC#N)CC[C@H]2C)c2cc[nH]c2n1`: the “%Inh” value with MARK4 is listed as 12%; in the assay with MAST1 it was 0%; in the assay on MEK1, 2%; in the assay on MEK2 it was 4%; in the assay on MEK3 it was 10%; with MEK4, 0%. In addition, the “%Inh” value in the assay on MEK5 is reported as 0%; in the assay on MEK6, 0%; in the assay on MELK, 0%; in the assay on MERTK, 24%; in the assay with MET it was 0%; in the assay with MINK, 0%. Also, the “%Inh” value in the assay with MKK7 is 0%; in the assay on MKNK1, 0%; in the assay on MKNK2, 0%; in the assay with MLCK it was 0%; with MLK1 it was 0%; in the assay on MLK2, 11%. Moreover, the “%Inh” value in the assay on MLK3 and in the assay with MRCKA was 0% in each case.

On to `CCn1c(-c2ccoc2)nc2cnccc21` [SB-733887], for which the “%Inh” value was found to be 0% in the assay with MARK4; 9% in the assay on MAST1; 18% in the assay on MEK1; 0% in the assay with MEK2; 5% in the assay on MEK3; 14% in the assay on MEK4. Moreover, the “%Inh” value in the assay with MEK5 is listed as 38%; in the assay on MEK6, 0%; with MELK, 22%; in the assay on MERTK, 5%; with MET, 0%; in the assay on MINK, 0%. Besides, the “%Inh” value in the assay with MKK7 came out at 33%; with MKNK1, 13%; with MKNK2, 17%; with MLCK, 0%; in the assay with MLK1 it was 0%; with MLK2 it was 0%. Moreover, the “%Inh” value in the assay on MLK3 stood at 3%; in the assay on MRCKA, 1%.

Take `COc1ccc(-c2cc3c(C)nc(N)nc3n([C@H]3CC[C@H](O)CC3)c2=O)cn1`: the “%Inh” value with MARK4, with MAST1, in the assay on MEK1, in the assay on MEK2, in the assay on MEK3 and with MEK4 was 0% throughout. Moreover, the “%Inh” value with MEK5 is 0%; in the assay with MEK6, 0%; with MELK, 3%; with MERTK, 0%; in the assay with MET, 0%; in the assay on MINK, 0%. Further, the “%Inh” value in the assay with MKK7, with MKNK1, in the assay on MKNK2, with MLCK, in the assay on MLK1 and in the assay on MLK2 was 0% in each case. Further, the “%Inh” value in the assay with MLK3 and with MRCKA was 0% throughout.

Consider `O=C(Nc1n[nH]c2nc(-c3ccccc3)c(Br)cc12)C1CC1` [SB-708998], for which the “%Inh” value is 0% in the assay with MARK4; 0% in the assay with MAST1; 0% in the assay on MEK1; 0% with MEK2; 0% in the assay on MEK3; 21% with MEK4. Moreover, the “%Inh” value is listed as 42% with MEK5; 0% in the assay on MEK6; 6% in the assay with MELK; 27% in the assay with MERTK; 0% with MET; 6% in the assay with MINK. The “%Inh” value in the assay on MKK7 came to 0%; in the assay on MKNK1 it was 7%; in the assay with MKNK2 it was 1%; in the assay with MLCK it was 21%; in the assay with MLK1 it was 0%; in the assay on MLK2 it was 18%. In addition, the “%Inh” value in the assay with MLK3 turned out to be 22%; in the assay with MRCKA, 0%.

In the case of `Cc1ccc(Oc2ccc(Nc3ncnc4cc[nH]c34)cc2C)cn1`, the “%Inh” value with MARK4 was 19%; with MAST1 it was 49%; with MEK1, 37%; in the assay with MEK2 it was 25%; in the assay on MEK3, 0%; in the assay with MEK4, 0%. The “%Inh” value is 99.7% with MEK5; 9% in the assay with MEK6; 0% in the assay with MELK; 0% with MERTK; 4% with MET; 10% in the assay on MINK. The “%Inh” value with MKK7 is recorded as 0%; in the assay on MKNK1, 34%; in the assay with MKNK2 it was 41%; in the assay with MLCK it was 0%; in the assay with MLK1, 5%; with MLK2, 19%. Moreover, the entries for the “%Inh” value in the assay with MLK3 and in the assay on MRCKA were 1% and 0%, respectively.

Consider `COc1ccc(CNC(=O)NC2CCN(c3ccnc(Nc4ccc(F)cc4)n3)C2)cc1` (centres unmarked) [GSK1379706], for which the “%Inh” value is listed as 3% with MARK4; 53% with MAST1; 29% in the assay with MEK1; 21% in the assay with MEK2; 0% with MEK3; 28% in the assay on MEK4. Further, the “%Inh” value in the assay on MEK5 stood at 25%; in the assay on MEK6, 12%; in the assay on MELK, 21%; in the assay on MERTK, 39%; in the assay on MET it was 0%; in the assay with MINK, 80%. Further, the “%Inh” value is on record as 10% in the assay on MKK7; 0% in the assay with MKNK1; 0% in the assay on MKNK2; 8% in the assay on MLCK; 0% with MLK1; 0% with MLK2. Moreover, the “%Inh” value in the assay with MLK3 is listed as 17%; with MRCKA, 16%.

On to `COc1cccc(-n2cnc3c(N)ncnc32)c1` [SKF-97416], for which the “%Inh” value is reported as 0% in the assay with MARK4; 59% in the assay with MAST1; 12% in the assay with MEK1; 12% with MEK2; 43% with MEK3; 36% with MEK4. Also, the “%Inh” value in the assay with MEK5 was 80%; with MEK6, 18%; in the assay on MELK, 0%; in the assay on MERTK, 0%; in the assay on MET it was 0%; in the assay on MINK, 22%. The “%Inh” value in the assay on MKK7 is listed as 30%; in the assay with MKNK1, 0%; in the assay on MKNK2, 31%; with MLCK, 5%; with MLK1, 2%; in the assay on MLK2, 0%. For the same molecule, the “%Inh” value worked out at 0% with MLK3 and 13% with MRCKA.

Regarding `OCCCNc1nccc(-c2c(-c3cccc(C(F)(F)F)c3)nn3cc(C(F)(F)F)ccc23)n1` [GW630813], the “%Inh” value with MARK4, in the assay with MAST1, in the assay on MEK1, in the assay with MEK2, with MEK3 and in the assay on MEK4 was 0% in each case. The “%Inh” value in the assay on MEK5 stood at 7%; in the assay with MEK6 it was 0%; in the assay with MELK it was 0%; in the assay with MERTK, 12%; in the assay on MET it was 0%; in the assay on MINK, 0%. Further, the “%Inh” value in the assay with MKK7 worked out at 15%; with MKNK1, 0%; in the assay on MKNK2 it was 0%; in the assay with MLCK, 0%; in the assay with MLK1 it was 0%; with MLK2 it was 0%. Further, the “%Inh” value in the assay with MLK3 and in the assay on MRCKA was 0% each time.

Consider `COC(=O)c1c(-c2ccccc2)c2cc(Br)ccc2c(=O)n1Cc1ccc(NC(=O)CCC(=O)O)cc1`, for which the “%Inh” value amounted to 4% in the assay with MARK4; 29% in the assay on MAST1; 0% with MEK1; 3% with MEK2; 11% with MEK3; 10% in the assay on MEK4. For the same molecule, the “%Inh” value in the assay with MEK5 worked out at 10%; in the assay with MEK6, 21%; in the assay on MELK it was 7%; in the assay with MERTK, 3%; in the assay with MET, 18%; in the assay with MINK, 0%. In addition, the “%Inh” value in the assay on MKK7, in the assay on MKNK1, in the assay with MKNK2, with MLCK, with MLK1 and in the assay on MLK2 was 0% in each case. The “%Inh” value with MLK3 and in the assay on MRCKA was 0% in each case.

(Values after publication PMC5540273 (PLoS ONE, 2017).)
